Only some compounds are listed: those with a hit (about 4.2% of all), similar ones and a draw of the others.
FBA Mtb inh: inhibits M. tuberculosis FBA enzyme; P9WQA3; purified M. tuberculosis FBA, fluorescence read-out; inhibition, % at 1 µM; 2.3% of 360,000 active; AID 588726; in the data active = inhibition above about 27%
Target sequence (P9WQA3 whole entry, looked up): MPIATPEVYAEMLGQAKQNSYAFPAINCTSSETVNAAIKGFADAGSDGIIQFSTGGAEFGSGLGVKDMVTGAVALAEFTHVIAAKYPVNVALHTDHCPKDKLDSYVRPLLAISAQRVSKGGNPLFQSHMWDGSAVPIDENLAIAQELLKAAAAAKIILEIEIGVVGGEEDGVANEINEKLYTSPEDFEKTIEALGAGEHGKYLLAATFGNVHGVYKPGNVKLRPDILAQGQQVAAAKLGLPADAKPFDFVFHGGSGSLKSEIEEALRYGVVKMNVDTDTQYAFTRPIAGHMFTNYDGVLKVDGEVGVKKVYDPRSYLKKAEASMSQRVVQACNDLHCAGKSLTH
GDH-TPI inh: GDH-TPI coupled enzyme inhibition counter-screen. GDH-TPI coupled enzyme counterscreen, NADH absorbance. inhibition, % at 4.8 µM. 1.2% of 360,000 active. AID 588335
CCHF vOTU inh-1: CCHFV vOTU protease inhibition; Pep-AMC fluorescence; inhibition, % at 11.5 µM; 0.55% of 370,000 active; AID 651958
RecA splice inh: blocks M. tuberculosis RecA intein splicing | P9WHJ3 | cell-free RecA intein splicing, fluorescence | inhibition, % (no concentration beside the values) | 0.75% of 290,000 active; in the data active = inhibition above about 30%
CCHF vOTU inh-2: confirmation of CCHF virus vOTU protease inhibitors. shares compounds with CCHF vOTU inh-1. Recombinant CCHFV vOTU, Pep-AMC fluorescence. inhibition, % at 11.5 µM. 17% of 1,900 active
A number is an active result. Rule as the data show it, unless noted: active = inhibition above about 30%; inactive = the rest.

`Cc1ccc(S(=O)(=O)N2[C@@H](c3ccc(Cl)c(Cl)c3)C(C(=O)O)=C[C@H]2CC2CCCC2)cc1` gave FBA Mtb inh inactive, GDH-TPI inh inactive, CCHF vOTU inh-1 33.7 and CCHF vOTU inh-2 inactive.
For COC(=O)[C@]1(CNC(C)=O)CC(=O)N(C)[C@@H]1c1ccccc1 the results were CCHF vOTU inh-1 inactive.
For Cc1cccc(/C=N/NC(=O)C(C)Nc2cccc3ccccc23)n1 (stereo not given) the results were FBA Mtb inh inactive, GDH-TPI inh inactive, CCHF vOTU inh-1 115, RecA splice inh 75 and CCHF vOTU inh-2 inactive.
`O=C1C2C3C=CC(CC3)C2C(=O)N1/N=C/c1ccc(O)c(O)c1` (stereo not given) gave FBA Mtb inh inactive, GDH-TPI inh inactive, CCHF vOTU inh-1 inactive and RecA splice inh inactive.
For COc1ccc(CCNc2ccc(C(CC(N)=O)NC(=O)c3cc(OC)ccc3OC)cc2[N+](=O)[O-])cc1 (stereo not given) the results were FBA Mtb inh inactive, GDH-TPI inh inactive, CCHF vOTU inh-1 inactive and RecA splice inh inactive.
CC(=O)Nc1ccc(Nc2nc3ccccc3nc2NS(=O)(=O)c2ccc(Cl)c([N+](=O)[O-])c2)cc1 was read as FBA Mtb inh inactive, GDH-TPI inh inactive, CCHF vOTU inh-1 32 and CCHF vOTU inh-2 inactive.
Screening CC1CCC/C(=N\NC(=O)Nc2ccccc2)C1 (stereo not given) returned FBA Mtb inh inactive, GDH-TPI inh inactive, CCHF vOTU inh-1 34.1, RecA splice inh inactive and CCHF vOTU inh-2 inactive.
Nc1ccc2cc3ccccc3cc2c1 was read as FBA Mtb inh inactive, GDH-TPI inh inactive and CCHF vOTU inh-1 inactive.
`O=C(N/N=C/c1ccc2c(c1)OCCO2)c1ccncc1` gave FBA Mtb inh inactive, GDH-TPI inh inactive, CCHF vOTU inh-1 inactive and RecA splice inh inactive.
`Cc1ccsc1CN(C)CC(=O)N(C)CC(=O)Nc1c(Cl)cccc1Cl` gave FBA Mtb inh inactive, GDH-TPI inh inactive and CCHF vOTU inh-1 inactive.
CN=c1sc2c(n1C)C(=O)c1ccccc1C2=O was read as FBA Mtb inh inactive, GDH-TPI inh inactive, CCHF vOTU inh-1 80.0 and CCHF vOTU inh-2 79.3.
O=C(Nc1cccc(Cl)c1)c1ccccc1 was read as FBA Mtb inh inactive, GDH-TPI inh inactive and CCHF vOTU inh-1 inactive.
For O=C(COc1ccc(Br)cc1)NNC(=O)Cc1ccc(S(=O)(=O)N2CCOCC2)s1 the results were FBA Mtb inh inactive, GDH-TPI inh inactive and CCHF vOTU inh-1 inactive.
Screening Cc1ccc(S(=O)(=O)NCCC(=O)OCC(=O)N2CCCC2=O)cc1C returned FBA Mtb inh inactive, GDH-TPI inh inactive, CCHF vOTU inh-1 inactive and RecA splice inh inactive.
CCCCOCCCNC(=O)C[C@@H]1C[C@@]2(C(=O)OCC)CCC=C2N(Cc2ccc(Cl)cc2Cl)C1=O was read as CCHF vOTU inh-1 inactive.
Screening CCc1nc2c(OCCC3CCCCC3)cccn2c1N(C)C(=O)C1CC1 returned FBA Mtb inh inactive and GDH-TPI inh inactive.
For Cc1nn(-c2ccc(F)cc2)c(C)c1NS(=O)(=O)c1ccc(Cl)cc1 the results were FBA Mtb inh inactive, GDH-TPI inh inactive, CCHF vOTU inh-1 30, RecA splice inh inactive and CCHF vOTU inh-2 inactive.
Screening CC(C)CCNC(=O)c1c(N)n(CC2CCCO2)c2nc3ccccc3nc12 (stereo not given) returned FBA Mtb inh inactive, GDH-TPI inh inactive, CCHF vOTU inh-1 inactive and RecA splice inh inactive.
Screening CCc1nc2c(OCCC3CCCCC3)cccn2c1N(C)C(=O)c1ccc(C)cc1 returned FBA Mtb inh inactive, GDH-TPI inh inactive, CCHF vOTU inh-1 37 and CCHF vOTU inh-2 inactive.
For COc1cc2c(cc1O)[C@@H]1Cc3ccc(OC)c(O)c3CN1CC2 the results were FBA Mtb inh inactive, GDH-TPI inh inactive, CCHF vOTU inh-1 105 and CCHF vOTU inh-2 93.
CCOC(=O)C1(Cc2cccc(OC)c2)CCN(Cc2cccc(O)c2)CC1 was read as FBA Mtb inh inactive, GDH-TPI inh inactive, CCHF vOTU inh-1 31, RecA splice inh inactive and CCHF vOTU inh-2 inactive.
CC1CCC(NC(=O)CCn2ccc3cc(S(=O)(=O)N4CCCC4)ccc32)CC1 (stereo not given) was read as FBA Mtb inh inactive, GDH-TPI inh inactive, CCHF vOTU inh-1 inactive and RecA splice inh inactive.
Screening CCc1c(C)nc2c(C)cccc2c1SCCC#N returned FBA Mtb inh inactive, GDH-TPI inh inactive, CCHF vOTU inh-1 33, RecA splice inh inactive and CCHF vOTU inh-2 inactive.
Screening CCOC(=O)C1(C)C=C(Nc2ccc(O)cc2)C(=O)N1c1ccc(O)cc1 (stereo not given) returned FBA Mtb inh inactive, GDH-TPI inh inactive, CCHF vOTU inh-1 91, RecA splice inh inactive and CCHF vOTU inh-2 inactive.
Screening COC(=O)[C@]12C[C@H](CC(=O)N3CCOCC3)C(=O)N(CCc3ccc(OC)c(OC)c3)C1=C[C@H](COCc1ccccc1)O[C@@H]2C returned CCHF vOTU inh-1 inactive.
Screening CCN(CC)S(=O)(=O)c1ccc(N/N=C/c2ccccc2OCC(=O)O)c([N+](=O)[O-])c1 returned FBA Mtb inh inactive, GDH-TPI inh inactive, CCHF vOTU inh-1 34, RecA splice inh inactive and CCHF vOTU inh-2 inactive.
COc1ccccc1OCCSc1nc2ccccc2n1CC(=O)O was read as FBA Mtb inh inactive, GDH-TPI inh inactive and CCHF vOTU inh-1 inactive.
`COc1ccc(CN2CCCCC2C)c(C)c1C` (stereo not given) gave FBA Mtb inh inactive, GDH-TPI inh inactive, CCHF vOTU inh-1 inactive and RecA splice inh inactive.
For COc1cccc(OC)c1C(=O)NC(=S)NNC(=O)[C@H]1C[C@@H]1c1ccccc1 the results were FBA Mtb inh inactive, GDH-TPI inh inactive, CCHF vOTU inh-1 inactive and RecA splice inh inactive.
CN(C)C(=O)c1c2c(nc3ccccc13)-c1ccccc1CC2 was read as FBA Mtb inh inactive, GDH-TPI inh inactive, CCHF vOTU inh-1 33, RecA splice inh inactive and CCHF vOTU inh-2 inactive.
`COc1ccc2c(c1)Cc1sc(NC(=O)c3ccco3)nc1-2` gave FBA Mtb inh inactive, GDH-TPI inh inactive, CCHF vOTU inh-1 104.6 and CCHF vOTU inh-2 inactive.
For Cc1cc(C)c(S(=O)(=O)Nc2nnc(C)s2)c(C)c1 the results were FBA Mtb inh inactive, GDH-TPI inh inactive, CCHF vOTU inh-1 inactive and RecA splice inh inactive.
For Cc1ccc2nc(C(C)(C)C)c(Cc3ccccc3C(F)(F)F)n2c1 the results were FBA Mtb inh inactive, CCHF vOTU inh-1 30.0 and CCHF vOTU inh-2 inactive.
Screening Cc1nnc(N/N=C/c2cc(C)n(-c3ccc(F)cc3)c2C)n1N returned FBA Mtb inh inactive, GDH-TPI inh inactive, CCHF vOTU inh-1 99, RecA splice inh inactive and CCHF vOTU inh-2 inactive.
Cc1cccc(-n2ncc3c(N)ncnc32)c1 was read as FBA Mtb inh inactive, GDH-TPI inh inactive, CCHF vOTU inh-1 30, RecA splice inh inactive and CCHF vOTU inh-2 inactive.
`CSc1ccc(/C=N\Nc2nncn2N)cc1` gave FBA Mtb inh inactive, GDH-TPI inh inactive, CCHF vOTU inh-1 101, RecA splice inh inactive and CCHF vOTU inh-2 inactive.

Compound activity as filed in PubChem.
